# Experimental data published in paper PMC7826789 (International Journal of Molecular Sciences, 2021).
# What was measured:
# Conditions in all cases: Compound Concentration (nM):1000
# PAK1 = system: PAK1
# PAK2 = system: PAK2
# PAK3 = system: PAK3
# PAK4 = system: PAK4
# PAK6 = system: PAK6
# PAK7 = system: PAK7
# PCTK1 = system: T1, PCTK1
# T1 construct: gene CDK16
# PCTK2 = system: T2, PCTK2
# T2 construct: gene CDK17
# PCTK3 = system: T3, PCTK3
# T3 construct: gene CDK18
# PDGFRA = system: PDGFRA
# PDGFRB = system: PDGFRB
# PDPK1 = system: PDPK1
# PFCDPK1(P.falciparum) = system: T4, PFCDPK1(P.falciparum)
# T4 construct: gene CDPK1
# PFPK5(P.falciparum) = system: T5, PFPK5(P.falciparum)
# T5 construct: gene MAL13P1.279
# PFTAIRE2 = system: T6, PFTAIRE2
# T6 construct: gene CDK15
# PFTK1 = system: T7, PFTK1
# T7 construct: gene CDK14
# PHKG1 = system: PHKG1
# PHKG2 = system: PHKG2
# PIK3C2B = system: PIK3C2B
# PIK3C2G = system: PIK3C2G
# 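Further: KINOMEscan scanMAX binding as percent activity remaining versus control; lower means stronger binding.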
SMILES,Percent Control (PAK1),Percent Control (PAK2),Percent Control (PAK3),Percent Control (PAK4),Percent Control (PAK6),Percent Control (PAK7),Percent Control (PCTK1),Percent Control (PCTK2),Percent Control (PCTK3),Percent Control (PDGFRA),Percent Control (PDGFRB),Percent Control (PDPK1),Percent Control (PFCDPK1(P.falciparum)),Percent Control (PFPK5(P.falciparum)),Percent Control (PFTAIRE2),Percent Control (PFTK1),Percent Control (PHKG1),Percent Control (PHKG2),Percent Control (PIK3C2B),Percent Control (PIK3C2G)
COc1ccc2c(-c3ccnc(Nc4cccc(OC(F)(F)F)c4)n3)cnn2n1 [GW810372X],100%,100%,100%,100%,96%,100%,100%,100%,99%,87%,100%,100%,81%,100%,100%,100%,100%,100%,100%,74%
Cl.c1ccc(Cc2nc3ccc(Nc4ncnc5ccccc45)cc3[nH]2)cc1 [GR269666A],100%,100%,100%,100%,100%,100%,100%,100%,100%,49%,100%,100%,83%,100%,100%,100%,100%,97%,100%,89%
Cc1cc(O)cc(C)c1/C=C/c1cncc(C(N)=O)c1 [GW435821X],99%,100%,84%,100%,98%,100%,100%,100%,93%,18%,0.5%,96%,75%,100%,100%,100%,100%,100%,97%,85%
COc1ccc2[nH]c3c4[nH]c5ccc(OC)cc5c4c4c(c3c2c1)C(=O)NC4=O [GW296115X],70%,91%,4.2%,90%,100%,91%,99%,72%,80%,11%,0.1%,25%,29%,82%,91%,85%,12%,52%,94%,76%
Cl.O=C(O[C@H]1CN[C@H](C#Cc2cc3ncnc(Nc4ccc5c(cnn5Cc5ccccc5)c4)c3s2)C1)N1CCOCC1 [GSK200398A],100%,100%,63%,100%,100%,89%,83%,96%,100%,83%,100%,89%,88%,100%,91%,100%,96%,98%,88%,84%
NS(=O)(=O)c1ccc(Nc2ncc(-c3ccccc3)o2)cc1 [GW572399X],100%,100%,86%,100%,87%,100%,3.8%,100%,100%,8.8%,3.4%,100%,27%,100%,98%,100%,100%,100%,100%,100%
COc1cccc(-c2c[nH]c3c(N/N=C/c4ccncc4)ncnc23)c1 [GW814408X],100%,94%,1.9%,100%,100%,100%,28%,75%,100%,8.2%,5.5%,78%,5.2%,97%,78%,95%,100%,100%,100%,92%
COc1cc2ncn(-c3cc(O[C@H](C)c4ccccc4Cl)c(C(N)=O)s3)c2cc1OC [GSK237701A],98%,93%,7.6%,93%,88%,100%,90%,100%,100%,24%,12%,90%,75%,57%,60%,100%,100%,79%,12%,78%
CN1CCN(C(=O)c2ccc(NC(=O)Nc3ccc(N(C)c4ccnc(Nc5ccc(CS(C)(=O)=O)cc5)n4)cc3)cc2)CC1.Cl [GW830263A],92%,50%,0%,46%,92%,67%,76%,91%,96%,2%,0%,68%,71%,95%,100%,81%,100%,100%,100%,100%
COc1ccc2cc(-c3c(-c4ccncc4)nc(-c4ccc(S(C)(=O)=O)cc4C)n3C)ccc2c1 [SB-633825],87%,85%,12%,81%,97%,87%,74%,100%,100%,91%,70%,100%,61%,77%,45%,80%,100%,84%,76%,81%
